Rows were chosen to be rich in hits. Some 21% of all compounds tested hit in one or more screens of this group.
Pf growth 48h: Primary qHTS for delayed death inhibitors of the malarial parasite plastid, 48 hour incubation | P. falciparum luciferase growth in erythrocytes, 48 h | AID 504832, 2011 | Potency, µM (series often up to 28.7 µM), inactives show at the highest dose activity change, negative = inhibition, hits mostly inhibitors | 5.9% of 310,000 active; further: potency means the concentration at half of the fitted maximal effect; on the % scale 0 is the no-effect control and ±100 the full control effect
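Luciferase-expressing parasites in RBCs, 2% Hct / 0.1% parasitemia final; RPMI 1640 + 0.5% Albumax; 37 C, 5% CO2, one generation; luminescence read-out, lower signal = inhibition.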
Sm TGR block: qHTS Assay for the Inhibitors of Schistosoma Mansoni Peroxiredoxins | 3% of 360,000 active | purified TGR, DTNB reduction, TNB absorbance 405 nm | Potency, µM (titrated, usually from 114 µM), without a hit: at the top dose activity change, negative = inhibition, hits mostly inhibitors | Schistosoma mansoni thioredoxin glutathione reductase (TGR), Q962Y6 | AID 485364, 2010; further: potency means the concentration at half of the fitted maximal effect; on the % scale 0 is the no-effect control and ±100 the full control effect; nearly all actives have a fitted effect of over 60% in size
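First, TGR (20 nM dispensed) and NADPH were mixed with compound. Second, a 15 min room-temperature incubation followed. Third, further NADPH and then DTNB were added to start the reaction. Finally, TNB absorbance was monitored kinetically.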
Pf growth 96h: Primary qHTS for delayed death inhibitors of the malarial parasite plastid, 96 hour incubation; P. falciparum luciferase reporter growth, 96 h; Potency, µM (titrated, usually from 28.7 µM), inactives show at the top dose activity change, negative = inhibition, actives largely listed as inhibitors; 6.9% of 320,000 active; further: potency means the concentration at half of the fitted maximal effect; on the % scale 0 is the no-effect control and ±100 the full control effect
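P. falciparum expressing integrated firefly luciferase, in erythrocytes at 2% hematocrit, 0.05% parasitemia, incubated with compounds 96 h at 37 C, 5% CO2. Growth inhibition read as loss of luminescence; two-generation exposure targets delayed-death apicoplast inhibitors.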
Shiga toxin inh: A qHTS for Small Molecule Inhibitors of Shiga Toxin | Vero cells, Shiga toxin protein synthesis inhibition reporter | inhibition, % at 38.7 µM | 9.2% of 290,000 active | AID 2315, 2010; in the data active means inhibition mostly above about 28%, no sharp cut-off; inactive means mostly below about 43%; further: 0% is about no effect
Cycloheximide cs: Cycloheximide Counterscreen for Small Molecule Inhibitors of Shiga Toxin; cell reporter, cycloheximide protein synthesis inhibition counterscreen; 12% of 300,000 active; max response, %; AID 2314, 2010; in the data active means max response mostly above about 13%, no sharp cut-off; inactive means mostly below about 14%; further: read at 38.3 µM for the half of the compounds with a filed dose; 0% is about no effect
NS1 function inh: qHTS Assay for Inhibitors of Influenza NS1 Protein Function; Potency, µM (series often up to 46.1 µM), for the others: top-dose activity, positive = more growth; 0.4% of 270,000 active; AID 2326, 2010; calls by dose curve; further: potency means the concentration at half of the fitted maximal effect; actives are rising curves; nearly all actives have a fitted effect of over 50% in size
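In this qHTS, NS1 from influenza A is expressed in budding yeast, where it slows growth. Cells are switched from glucose to 2% galactose medium (pH 6.0, -URA), treated with compound, and growth recovery is read at OD600.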
An asterisk follows results filed as active; [ ] = remark or other dose. Unless noted, the call rests on the fitted dose curve; in most records, active means well fitted curve in the direction sought with a large enough effect; inconclusive means small, poorly fitted or top-dose-only effect, or another doubt; inactive means no such curve, though single readings can be large; an effect the other way counts as inactive or inconclusive.

How did Cc1ccccc1-c1nc(CS(=O)CC(=O)N2CCN(c3cc(Cl)ccc3C)CC2)c(C)o1 (stereo unspecified) do in these assays?
Sm TGR block: -26.0%

What do the screens show for `Cc1ccc(S(=O)(=O)N(CC(=O)O)Cc2ccco2)cc1`?
Pf growth 48h: 118.4%; Sm TGR block: inconclusive; Pf growth 96h: 34.4%; Shiga toxin inh: 22.5; Cycloheximide cs: 9.4; NS1 function inh: -3.9%

How did CCOC(=O)C1CCCN(C(=O)C(CCSC)NC(=O)COc2ccccc2)C1 (stereo unspecified) do in these assays?
Pf growth 48h: inconclusive; Sm TGR block: -2.5%; Pf growth 96h: 20.9%

Results for CCOC(=O)CNC(=O)Cc1ccc(OC)cc1 ?
Pf growth 48h: 2.8%; Sm TGR block: 15.1%; Pf growth 96h: 7.2%; Shiga toxin inh: 20.5; Cycloheximide cs: 13.0*; NS1 function inh: 0.6%

How did Cc1ccc2nc(-c3sc4nc(C)ccc4c3N)[nH]c2c1 do in these assays?
Pf growth 48h: inconclusive; Sm TGR block: -12.5%; Pf growth 96h: -109.2%; Shiga toxin inh: 43.6*; Cycloheximide cs: 32.9*; NS1 function inh: 11.2%

Results for COc1ccccc1Nc1nc(C)c(C(=O)Nc2ccccc2)s1 ?
Pf growth 48h: inconclusive; Sm TGR block: -10.1%; Pf growth 96h: inconclusive; Shiga toxin inh: 55.9; Cycloheximide cs: 17.1

Results for C#CCNC(=O)c1ccc(OCc2ccccc2)cc1Cl ?
Pf growth 48h: 55.1%; Sm TGR block: 5.2%; Pf growth 96h: 148.7%; Shiga toxin inh: 58.5*; Cycloheximide cs: 19.2

What do the screens show for `CCCCNS(=O)(=O)c1ccc(NS(=O)(=O)c2c(C)cc(C)cc2C)cc1`?
Sm TGR block: 5.9%; Pf growth 96h: inconclusive; Shiga toxin inh: -4.4; Cycloheximide cs: -1.9; NS1 function inh: -75.6%

What do the screens show for `COc1ccc(N2CCN(C(=O)c3ccc4c(c3)NC(=O)C(CSCc3c(F)cccc3Cl)N4)CC2)cc1` (stereo unspecified)?
Pf growth 48h: -22.4%; Sm TGR block: 56.2µM*; Pf growth 96h: 35.6%; Shiga toxin inh: -10.6; Cycloheximide cs: -4.2; NS1 function inh: 25.4%

How did O=C(NC(=S)Nc1ccc(N2CCOCC2)c(Cl)c1)c1cccs1 do in these assays?
Pf growth 48h: inconclusive; Pf growth 96h: 2.33µM*; Shiga toxin inh: 59.7*; Cycloheximide cs: 30.3*; NS1 function inh: 5.8%

Results for Cn1c2ccccc2c(=O)c2ccc(F)cc21 ?
Pf growth 48h: -24.6%; Sm TGR block: 5.9%; Pf growth 96h: inconclusive; Shiga toxin inh: 18.1; Cycloheximide cs: 15.7*; NS1 function inh: -103.5%

How did CN(Cc1ccc(C#CCCO)cc1)CC1CCCN(CCc2ccc(Cl)cc2)C1 (stereo unspecified) do in these assays?
Pf growth 48h: 5.22µM*; Sm TGR block: -13.3%; Pf growth 96h: -11.8%; Shiga toxin inh: -4.9; Cycloheximide cs: 1.5; NS1 function inh: 6.6%

How did CC1CCCN(CCCNC(=O)Cn2ncc3c([nH]c4ccccc43)c2=O)C1 (stereo unspecified) do in these assays?
Sm TGR block: 9.7%

How did NC(=O)C1CCN(c2nc(-c3ccc(Cl)cc3)cs2)CC1 do in these assays?
Pf growth 48h: inconclusive; Pf growth 96h: -22.9%

How did COc1ccc(S(=O)(=O)Nc2ccccc2C(=O)Nc2nc(-c3ccc(F)cc3)cs2)cc1OC do in these assays?
Pf growth 48h: 3.29µM*; Sm TGR block: -1.4%; Pf growth 96h: inconclusive; Shiga toxin inh: 3.9; Cycloheximide cs: 1.1; NS1 function inh: -52.1%

How did CCOC(=O)N1CCc2c(sc3c2c(=O)n(-c2ccc(CC)cc2)c(=O)n3CC(=O)NCC2CCCO2)C1 (stereo unspecified) do in these assays?
Pf growth 48h: 5.22µM*; Sm TGR block: 3.4%; Pf growth 96h: inconclusive; Shiga toxin inh: 9.4; Cycloheximide cs: 1.0; NS1 function inh: 22.5%

Results for CCc1ccccc1NC(=O)c1cnc2scc(C)n2c1=O ?
Pf growth 48h: 37.4%; Sm TGR block: 7.5%; Pf growth 96h: 0.5%; Shiga toxin inh: 23.2; Cycloheximide cs: 9.1; NS1 function inh: -34.4%

How did COC(=O)Cn1c(=O)cnc2ccccc21 do in these assays?
Pf growth 48h: -10.7%; Sm TGR block: -6.2%; Pf growth 96h: inconclusive; Shiga toxin inh: -2.3; Cycloheximide cs: -1.4; NS1 function inh: -0.1%

Results for CCOc1ccc(NC(=O)CC2SC(N)=NC2=O)c([N+](=O)[O-])c1 (stereo unspecified) ?
Pf growth 48h: 18.1%; Sm TGR block: -9.4%; Pf growth 96h: 10.6%; Shiga toxin inh: -28.4; Cycloheximide cs: 8.9

How did CC(=O)Nc1ccc(C(=O)NCCCOC(C)C)cc1 do in these assays?
Pf growth 48h: -0.9%; Sm TGR block: -13.8%; Pf growth 96h: 57.3%; Shiga toxin inh: 3.6; Cycloheximide cs: 0.9; NS1 function inh: -3.7%

Results for Cc1ccnc(NC(=O)CNC(=O)c2cccs2)c1 ?
Pf growth 48h: 13.3%; Sm TGR block: 2.1%; Pf growth 96h: 31.2%

Results for CCOC(=O)c1sc2nc(C)cc(C)c2c1N ?
Pf growth 48h: -28.8%; Sm TGR block: -8.1%; Pf growth 96h: inconclusive; Shiga toxin inh: 77.8*; Cycloheximide cs: 50.4*; NS1 function inh: 5.3%

What do the screens show for `O=C(CCC1CCCC1)NCc1cccs1`?
Pf growth 48h: 44.3%; Sm TGR block: -2.8%; Pf growth 96h: 100.6%; Shiga toxin inh: 99.5; Cycloheximide cs: 25.8*; NS1 function inh: -0.8%

Results for O=C(CCCOc1ccccc1)Nc1ccc2c(c1)OCCO2 ?
Pf growth 48h: 99.6%; Sm TGR block: 0.0%; Pf growth 96h: -3.6%; Shiga toxin inh: 65.3; Cycloheximide cs: 47.6*; NS1 function inh: -5.5%

How did COc1ccc(/C=N/N2C(=N)SCC2=O)cc1 do in these assays?
Pf growth 48h: 55.8%; Sm TGR block: 5.2%; Pf growth 96h: 51.6%; Shiga toxin inh: 29.2; Cycloheximide cs: 14.3*; NS1 function inh: -0.4%

What do the screens show for `COc1ccc(NC(=O)c2cccc3c(Br)cccc23)cc1`?
Pf growth 48h: 9.0%; Sm TGR block: -1.7%; Pf growth 96h: 208.4%; Shiga toxin inh: 22.5; Cycloheximide cs: 1.5; NS1 function inh: 0.8%

Results for CC(C)(C)c1ccccc1NC(=O)c1ccc2c(c1)SC1=NS(=O)(=O)CCN12 ?
Pf growth 48h: inconclusive; Sm TGR block: -0.2%; Pf growth 96h: inconclusive; Shiga toxin inh: -3.9; Cycloheximide cs: -1.9; NS1 function inh: -2.3%

What do the screens show for `Cc1ccccc1NC(=O)c1ccco1`?
Pf growth 48h: 18.5%; Sm TGR block: -14.5%; Pf growth 96h: inconclusive; Cycloheximide cs: -2.5; NS1 function inh: 0.2%

What do the screens show for `O=C(NCc1cccnc1)/C(=C/c1ccc(-c2cccc(Cl)c2)o1)S(=O)(=O)c1ccccc1`?
Pf growth 48h: 13.1µM*; Sm TGR block: inconclusive; Pf growth 96h: 3.29µM*; Shiga toxin inh: -27.4; Cycloheximide cs: -8.9; NS1 function inh: -10.7%
